# AHR act – human AHR activation. P35869. AHR-responsive luciferase reporter cells, luminescence. activation, % at 5 µM. 320,000 tested, 2.5% active. AID 2796; in the data active = activation above about 47%
# HSF1 inh – HSF1 inhibition | activity change, negative = inhibition, % at 7.5 µM (by protocol) | 300,000 tested, 0.77% active | NIH3T3-HGL HSE-luciferase, MG132-induced, luminescence 8 h; active compounds read low;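 active = more than half of replicate wells show activity change below -50%, luminescence cut by over half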;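 note: luciferase reports HSF-1 transcriptional activity via heat shock element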
# FXN GAA850 act – frataxin GAA850 promoter activation; HEK293 lucGAA850 FXN promoter luciferase reporter, 24 h; percent of 10 µM SAHA response; activation, % at 6 µM; 360,000 tested, 0.56% active; AID 540364;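 active = activation above the average of all compounds screened plus 3 SD, cutoff fixed separately per campaign, cut at about 7.5% in these data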
# NR0B1 inh – NR0B1 (DAX1) inhibition | HEK293 Gal4-DAX1 luciferase reporter, luminescence | inhibition, % at 6.75 µM | 340,000 tested, 0.99% active;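 active = inhibition above the mean over all tested compounds plus 3 SD, cut at about 4.2% in these data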;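 note: inhibition shows as a rise in luminescence from relieved DAX1 repression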
# Target sequence (P51843 207-470 limits assumed): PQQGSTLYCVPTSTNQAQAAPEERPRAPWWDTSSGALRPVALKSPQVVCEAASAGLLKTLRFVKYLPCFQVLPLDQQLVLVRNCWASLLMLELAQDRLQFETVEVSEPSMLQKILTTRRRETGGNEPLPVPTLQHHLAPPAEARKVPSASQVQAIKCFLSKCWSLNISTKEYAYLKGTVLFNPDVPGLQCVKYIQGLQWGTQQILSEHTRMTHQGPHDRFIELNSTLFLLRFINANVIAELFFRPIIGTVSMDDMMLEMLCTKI
# HSF1 activator – increases HSF-1 driven luciferase reporter signal; NIH3T3-HGL HSF-1 luciferase reporter, MG132, 8 h; 100% = twice DMSO control signal; AID 504408; activation, % at 9 µM; 300,000 tested, 1.7% active;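 active = mean replicate activation of at least 50% with a set share of replicates each reaching 50%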
# Numbers stand for hits; 0 = inactive; - = no result given. Sampled rows, rich in hits. Any-hit rate of the full collection: about 5.4%.
SMILES,AHR act,HSF1 inh,FXN GAA850 act,NR0B1 inh,HSF1 activator
CC(=NCCc1ccccc1)C1=C(O)CCC1=O,0,0,0,0,0
CCc1ccc(N2C(=O)CC(Cn3nc(C)cc3C)C2=O)cc1 (centres undefined),0,0,0,5.1,0
COc1ccc(NC(=O)O/N=C/c2ccc(Br)cc2)cc1,0,0,0,0,0
COc1cc(C)ccc1N(CCCN1C(=O)c2cccc3cccc(c23)C1=O)C(=O)c1cccs1,0,0,0,0,0
CC1(C)Cc2c(sc3nc(C4CC4)n(N)c(=O)c23)CO1,0,-60,0,7.6,0
CC(NC(=O)c1ccc2c(c1)OCO2)c1ccccc1 (centres undefined),0,-71,0,0,0
COc1cc(NC(=O)c2ccc([N+](=O)[O-])o2)ccc1NC(=O)c1cccs1,0,0,0,0,127
Cc1ccc(NC(=S)NC2CC3CCC(C2)N3Cc2ccco2)cc1C (centres undefined),0,-83.9,0,0,0
COc1cc(CNn2c(C)n[nH]c2=S)cc(Cl)c1OCc1ccccc1,0,0,0,0,0
CCCCN(C(=O)COC(=O)CSc1ccc([N+](=O)[O-])cc1)c1c(N)n(CCC)c(=O)[nH]c1=O,0,0,0,0,0
Cc1cccc2sc(N(CCCN(C)C)C(=O)COc3ccc(Cl)cc3)nc12,0,0,0,4.3,0
O=C(NCCC(=O)N1CCN(S(=O)(=O)c2ccc(Cl)cc2)CC1)Nc1ccccc1,-,-,0,0,-
CCN(CC)C(=O)C1=C(C)N(CCCN2CCCC2=O)C(=O)C(CC(=O)NC2CCCCC2)C1 (centres undefined),-,-,0,0,-
C=CCn1c(C)cc(C(=O)CSc2n[nH]c(N)n2)c1C,50,0,0,0,0
COc1ccccc1CNC(=O)CCN=C1NS(=O)(=O)c2ccccc21,0,-,0,0,-
CSc1nc(Cc2ccccc2)cc(=O)[nH]1,0,-64.8,0,0,0
CC(C)CCSc1nc2ccccc2[nH]1,0,0,0,0,65
Cc1cc(C)c(C)c(OCCCCN2CCCCC2)c1,0,0,0,0,0
NC(=O)Nc1ccc(C(=O)OCC(=O)N2CCc3ccccc3C2)cc1,0,-,0,0,-
COCCn1c(C)cc(C(=O)COC(=O)c2ccccc2Br)c1C,0,-90,0,0,0
CCC(c1nnc(SC(C)C(=O)NC2CC2)n1-c1ccc(OC)cc1)N(C)C (centres undefined),0,-,0,0,-
COc1ccc2[nH]c3c(N4CCC(O)(c5cccc(C(F)(F)F)c5)CC4)ncnc3c2c1,68,0,0,0,0
CC(=O)Nc1ccc(CN2CCC(CO)(CCOc3ccccc3)CC2)cc1,0,-56,0,0,0
CCc1ccc(NC(=O)CSc2nnc(CNC(=O)c3ccco3)o2)cc1,0,0,0,0,0
Cc1cccc(OCC(=O)Nc2ccc3c(c2)nc(CCN2CCN(C)CC2)n3C)c1,0,0,0,4.9,0
SMILES,AHR act,HSF1 inh,FXN GAA850 act,NR0B1 inh,HSF1 activator
N#Cc1cccc(NC(=O)CSc2ccc3c4c(cccc24)C(=O)c2ccccc2-3)c1,0,0,0,0,0
O=C(CSc1nnc2c(Cl)cc(C(F)(F)F)cn12)NCc1ccc(F)cc1,0,0,0,0,0
CCOC(=O)c1sc2nc3c(cc2c1N)C(=O)CC(C)(C)C3,0,0,0,4.4,0
Cc1ccc(C(=O)Nc2nc3n(n2)C(c2ccccc2)CC(=O)N3)cc1 (centres undefined),0,0,0,-,0
O=C(Cc1ccc(NS(=O)(=O)c2cccc(C(F)(F)F)c2)cc1)NCCN1CCOCC1,0,0,0,0,0
Oc1ccc(/C=C/c2ccnc3ccccc23)cc1,0,0,0,0,69
COc1ccccc1N=NC1C(=O)N(C(N)=S)N=C1C (centres undefined),64,0,0,0,0
O=C(O)CSc1nc2ccccc2nc1Cc1ccccc1F,0,0,0,0,54
Cc1ccc(C(=O)CCC(=O)N2CCC(C(N)=O)CC2)s1,0,-,0,0,-
Cc1oc2c(C)c(O)ccc2c(=O)c1-c1nncn1-c1ccccc1,0,-,0,7.1,-
CCOCCCNC(=O)Cn1cc2c(n1)-c1c(oc(C(=O)N3CCCC3)c1C)CC2,-,-,0,4.7,-
CCO[C@@H]1OC(C(=O)Nc2ccccc2)=C[C@H](C2CC2)[C@H]1CCCO,0,0,0,0,0
O=C(NCCN1CCOCC1)/C(=C\c1ccc(F)cc1)NC(=O)c1ccccc1,0,0,0,0,0
CC(S(=O)(=O)c1ccccc1)S(=O)(=O)c1ccccc1,-,-,0,5.0,-
COc1ccc([C@H]2C[C@@H](O)[C@H](n3cc(C4CC4)nn3)CN2Cc2cccs2)cc1,-,-,0,0,-
COc1cc(NC(=O)c2cccs2)ccc1NC(=O)Cc1ccccc1,0,0,0,0,0
